# From PubChem BioAssay
# Calls of active or inactive are those of the source.
# Experiments:
# [1] = test system: Plasmodium falciparum Sir2 (PF13_0152, Sir2A); experiment: Plasmodium falciparum Sir2A binding compounds – biochemical, small-molecule microarray, 635 nm fluorescence, primary screen (AID 1098); settings: fluorescence 635 nm, higher = more signal;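 further: score merges spot fluorescence intensity with its signal-to-noise ratio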
# [2] = probe aDKK1 binding to arrayed compounds – biochemical, biotinylated probe, 635/667 nm fluorescence, primary screen (AID 1099); settings: small-molecule microarray, higher = more signal;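 further: score merges 667nm spot fluorescence with signal to noise across triplicate slides; reference of the scale not given here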
# [3] = probe aCHRDL2 binding to arrayed compounds – biochemical, biotinylated probe, 635/667 nm fluorescence, primary screen (AID 1100); settings: small-molecule microarray, higher = more signal
# [4] = change in splice reporter luminescence, either direction, cell-based, HEK293, spliceosome inhibition project, primary screen (AID 1101); settings: HEK293 splicing luciferase reporter, 24 h, higher = more signal, called active from +8 up or from −8 down;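 further: HEK293 cells carrying a splicing-competent luciferase reporter gene; test concentration not given here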
# [5] = molecular target: Fibroblast growth factor 10 (Homo sapiens) (UniProt O15520); experiment: compounds binding fibroblast growth factor 10 – biochemical, small-molecule microarray, 635 nm fluorescence, primary screen (AID 1102); settings: FGF10 binding, fluorescence 635 nm, higher = more signal
# [6] = test system: glycogen synthase kinase-3 (GSK3A per assay name; protocol says GSK3B); experiment: compounds binding glycogen synthase kinase-3 – biochemical, small-molecule microarray, 635 nm fluorescence, GSK3A, primary screen (AID 1103); settings: fluorescence 635 nm, higher = more signal; further: the record names both GSK3A and GSK3B
# [7] = molecular target: Epidermal growth factor receptor (Homo sapiens) (UniProt P00533); experiment: compounds binding epidermal growth factor receptor – biochemical, small-molecule microarray, 635 nm fluorescence, primary screen (AID 1104); settings: EGFR binding, higher = more signal;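 further: score merges 667 nm emission intensity with spot signal to noise over triplicate slides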
# [8] = molecular target: Follistatin-related protein 3 (Homo sapiens) (UniProt O95633); experiment: compounds binding follistatin-related protein 3 – biochemical, small-molecule microarray, 635 nm fluorescence, primary screen (AID 1105); settings: FSTL3 binding, higher = more signal;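 further: score merges emission near 667 nm and signal to noise per printed spot across three slides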
# [9] = molecular target: Dickkopf-related protein 1 (Homo sapiens) (UniProt O94907); experiment: small molecules binding DKK1 protein – biochemical, small-molecule microarray, 635 nm fluorescence scan, primary screen (AID 1106); settings: higher = more signal;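 further: score merges emission near 667 nm with signal to noise over three replicate slides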
# [10] = test system: Inhibin beta A chain (activin A); experiment: small molecules binding activin A – biochemical, small-molecule microarray, 635 nm fluorescence scan, primary screen (AID 1107); settings: INHBA, higher = more signal;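 further: mouse activin A protein probed at 4.33 µg/mL on printed slides; score merges bound-protein fluorescence near 667 nm with spot signal-to-noise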
# Follistatin-related protein 3 (Homo sapiens), sequence (O95633 whole entry, looked up): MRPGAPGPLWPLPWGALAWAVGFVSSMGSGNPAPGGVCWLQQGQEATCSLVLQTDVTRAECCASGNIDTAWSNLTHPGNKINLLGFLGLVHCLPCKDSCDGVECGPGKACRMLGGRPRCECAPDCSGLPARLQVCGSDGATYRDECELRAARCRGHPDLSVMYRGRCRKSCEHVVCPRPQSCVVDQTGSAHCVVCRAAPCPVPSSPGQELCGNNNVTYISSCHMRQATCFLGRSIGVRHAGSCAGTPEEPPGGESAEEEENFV
# Fibroblast growth factor 10 (Homo sapiens), sequence (O15520 whole entry, looked up): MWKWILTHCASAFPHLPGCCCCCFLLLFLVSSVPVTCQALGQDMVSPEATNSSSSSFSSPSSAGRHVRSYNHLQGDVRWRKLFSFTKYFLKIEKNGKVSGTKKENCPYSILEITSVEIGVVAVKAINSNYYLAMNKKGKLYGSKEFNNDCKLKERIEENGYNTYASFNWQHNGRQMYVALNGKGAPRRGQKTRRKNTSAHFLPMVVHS
# Dickkopf-related protein 1 (Homo sapiens), sequence (O94907 whole entry, looked up): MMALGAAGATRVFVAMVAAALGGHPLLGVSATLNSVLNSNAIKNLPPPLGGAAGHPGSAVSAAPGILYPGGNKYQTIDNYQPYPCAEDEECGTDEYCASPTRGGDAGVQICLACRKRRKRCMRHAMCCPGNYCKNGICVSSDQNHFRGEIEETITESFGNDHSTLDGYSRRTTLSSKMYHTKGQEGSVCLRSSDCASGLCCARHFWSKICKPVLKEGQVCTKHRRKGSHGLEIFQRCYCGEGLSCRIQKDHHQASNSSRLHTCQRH
# Epidermal growth factor receptor (Homo sapiens), sequence (P00533 whole entry, looked up): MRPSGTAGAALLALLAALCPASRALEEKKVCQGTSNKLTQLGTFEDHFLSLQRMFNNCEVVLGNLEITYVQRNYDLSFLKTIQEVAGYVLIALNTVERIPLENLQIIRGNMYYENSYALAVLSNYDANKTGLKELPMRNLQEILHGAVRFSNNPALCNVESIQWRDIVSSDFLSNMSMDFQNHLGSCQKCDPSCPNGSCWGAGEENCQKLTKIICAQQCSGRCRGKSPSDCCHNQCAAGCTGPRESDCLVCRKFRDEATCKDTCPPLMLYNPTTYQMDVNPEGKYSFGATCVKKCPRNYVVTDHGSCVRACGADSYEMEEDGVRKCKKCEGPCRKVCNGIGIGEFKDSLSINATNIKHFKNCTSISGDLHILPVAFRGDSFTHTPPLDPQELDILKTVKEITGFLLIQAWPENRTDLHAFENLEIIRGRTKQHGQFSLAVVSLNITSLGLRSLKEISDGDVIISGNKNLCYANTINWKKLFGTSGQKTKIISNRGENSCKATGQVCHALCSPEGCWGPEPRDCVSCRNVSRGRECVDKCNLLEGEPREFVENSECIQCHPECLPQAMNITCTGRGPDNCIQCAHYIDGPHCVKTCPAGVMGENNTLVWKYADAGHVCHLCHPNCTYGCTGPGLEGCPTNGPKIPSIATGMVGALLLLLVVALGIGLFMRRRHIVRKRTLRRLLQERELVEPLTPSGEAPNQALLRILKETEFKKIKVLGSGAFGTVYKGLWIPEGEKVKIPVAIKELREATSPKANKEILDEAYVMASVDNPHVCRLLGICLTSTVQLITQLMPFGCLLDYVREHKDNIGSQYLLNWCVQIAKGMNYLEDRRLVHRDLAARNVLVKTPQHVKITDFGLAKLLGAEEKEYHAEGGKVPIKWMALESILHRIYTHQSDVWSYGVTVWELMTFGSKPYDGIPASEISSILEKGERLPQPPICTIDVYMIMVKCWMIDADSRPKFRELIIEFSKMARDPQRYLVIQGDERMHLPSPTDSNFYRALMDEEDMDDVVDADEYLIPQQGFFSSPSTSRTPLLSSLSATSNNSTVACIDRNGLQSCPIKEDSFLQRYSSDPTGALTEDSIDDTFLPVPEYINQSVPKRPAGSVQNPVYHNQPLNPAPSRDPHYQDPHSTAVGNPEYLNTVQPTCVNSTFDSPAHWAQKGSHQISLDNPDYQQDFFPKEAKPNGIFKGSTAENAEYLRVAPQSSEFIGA
SMILES,composite z-score [1],composite z-score [2],composite z-score [3],z-score [4],composite z-score [5],composite z-score [6],composite z-score [7],composite z-score [8],composite z-score [9],composite z-score [10]
CC(C)(C)OC(=O)CC[C@]1(C(N)=O)N=C(c2ccc(OCCCO)cc2)O[C@H]1c1ccccc1CN=[N+]=[N-],1.62,1.11,1.2,-0.26 (inactive),1.44,1.28,-0.643,0.0115,-0.395,0.0976
COCCOC(=O)N1C(=O)[C@@]2(c3cc(C#CC4(O)CCCCCC4)ccc31)[C@H](C(=O)N1CCc3cc(OC)c(OC)cc3C1)[C@H]1C(=O)O[C@H](c3ccccc3)[C@H](c3ccccc3)N1[C@@H]2c1ccc(O)cc1,0.974,0.142,0.248,0.543 (inactive),1.02,1.32,0.648,1.02,0.639,0.122
O=C1OCCC=C[C@H]2OC34C=CCN(c5ccc(Cl)cc5)C(=O)[C@H]3N(CCO)C(=O)[C@@H]4C12 (stereo not given in full),-0.358,-0.208,0.266,-0.343 (inactive),-0.45,-0.695,-0.723,-0.683,-0.568,-1.16
COC(=O)[C@@]1(CCC(=O)OC(C)(C)C)N=C(c2ccc(OCCCO)cc2)O[C@H]1c1ccccc1CN=[N+]=[N-],1.3,0.425,0.87,1.29 (inactive),-0.035,-0.546,-0.827,0.157,-0.346,0.282
COC(=O)C1=CC(CCCO)=CC(c2ccc(CN3CCCC3)cc2)N(Cc2sc3ccccc3c2Cl)C=C1C(=O)OC (stereo not given),1.81,0.81,1.05,-0.855 (inactive),1.37,1.32,0.526,0.708,0.227,0.375
CN(C)CCCC[C@@H]1NC(=O)[C@H]2C[C@@H](C(=O)NCc3ccc(F)cc3)[C@@H](c3ccc(O)cc3)N2C1=O,0.298,0.0179,-0.4,0.163 (inactive),1.2,0.902,0.0583,0.571,0.776,0.853
COCC(=C=CC[C@@H](O)c1ccc(OCCO)cc1)C[C@@H](O)COCc1ccccc1,0.804,-0.0148,0.548,-1.83 (inactive),1.52,0.611,0.158,0.939,-0.0983,1.42
COCCOC(=O)N1C(=O)[C@@]2(c3cc(C#Cc4ccc(OC)cc4)ccc31)[C@H](C(=O)N1CCCCCCC1)[C@H]1C(=O)O[C@H](c3ccccc3)[C@H](c3ccccc3)N1[C@@H]2c1ccccc1OCCO,1.55,2.5,1.57,0.00537 (inactive),0.766,1.32,1.07,1.56,1.61,1.66
CCCC[C@H]1OB(O)C[C@H]2C1=C(C)C[C@H]1C(=O)C=CC(=O)[C@H]12,0.559,-0.257,-0.722,1.04 (inactive),0.845,0.827,0.475,0.799,0.664,0.852
NC(=O)[C@@]1(CCS(=O)(=O)c2ccccc2)COC(c2ccc(OCCCO)cc2)=N1,1.35,0.628,0.831,0.129 (inactive),0.19,-0.123,-0.143,-0.232,-0.526,1.21
CCCCC(=C=CC[C@@H](O)c1cccc(OCCO)c1)C[C@@H](O)COCc1ccccc1,0.377,-0.17,-0.325,-1.21 (inactive),0.483,0.0702,-1.35,-0.526,-0.274,0.211
NCCCC[C@@H]1NC(=O)[C@H]2C[C@@H](C(=O)O)[C@@H](c3cccc(OCCO)c3)N2C1=O,1.61,1.21,0.752,-0.615 (inactive),1.51,1.35,1.53,1.53,1.62,1.03
COc1ccc([Si](C)(C)[C@H]2[C@H](CCn3cc([C@H](O)c4ccccc4)nn3)O[C@@]3(C(=O)N(C)c4c(Br)cc(C)cc43)[C@@H]2C)cc1,-0.34,-0.189,0.387,-0.923 (inactive),0.574,0.0322,-0.597,-0.499,0.335,0.227
CC(C)CNC(=O)[C@@H]1c2ccccc2C(=O)N(Cc2ccccc2)[C@H]1c1ccc(CO)cc1,0.0346,0.282,0.96,-0.18 (inactive),-0.787,0.0758,-1.35,-1.38,-1.05,-0.217
